# Source: PubChem BioAssay (NCI)
# The panel holds about 83,000 compounds, 20% with a hit somewhere; the sample as a whole holds those more often.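 Activity criterion: percent growth below 10, measured after cells in 96-well plates were exposed to a single compound concentration for 48 hours.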 Unmarked numbers belong to inactive results. The source made the active and inactive calls.
# Test system: EKVX NSCLC
# Experiment: NCI-60 one-dose screen, 48 h (100 = growth as untreated, 0 = no growth, -100 = all killed)
# Conditions: 10 µM
row,Structure (SMILES),growth
1,CN(C)CCN=c1nc2c(c(N)n1-c1ccccc1)c(=S)n(-c1ccccc1)c(=S)n2-c1ccccc1,39.8%
2,CC1(O)CCC2CC3OC3(C)CCC3OC3(C)CCC1C2(C)C (stereo not given),93.5%
3,N#Cc1cc(-c2cc3ccccc3o2)oc1N,-26.4% (active)
4,Cc1cc(C)c(NC(=O)c2sc3nc4c(cc3c2N)C(=O)CCC4)c(C)c1,54.4%
5,CCN(CC)CCNC(=O)c1ccc(NC(C)=O)cc1,100%
6,COc1ccc2c(c1)[n+]([O-])c(C#N)c(NC(=O)c1ccco1)[n+]2[O-],119%
7,CCCCOc1ccc(NC(=O)Nc2nnc(C)s2)cc1,99.6%
8,COc1ccc2c(c1)nc(N)c1c3cccnc3cn21,66.5%
9,Cc1cs/c(=N\NC(=O)c2cc(-c3cc4ccccc4o3)nn2-c2ccccc2)n1-c1ccccc1,72.4%
10,Clc1nc(Cl)c2c(ncn2C/C=C\Cn2cnc3c(Cl)nc(Cl)nc32)n1,-79.8% (active)
